NPR1 activator – GC-A stimulated cGMP production enhancers – HEK293 GC-A cells, cGMP TR-FRET, EC30 ANP, primary screen; 0% at EC30 ANP, 100% saturating ANP; activation, % at 10 µM; hit rate 0.14% among 370,000; AID 1671463, 2021; in the data active = activation above about 40%
APOBEC3G inh – APOBEC3G DNA deaminase inhibitors, primary screen, biochemical, fluorescence, single-stranded DNA substrate, uHTS | inhibition, % at 20 µM | AID 493012, 2011 | hit rate 0.28% among 330,000 | recombinant A3G, ssDNA deamination FAM/TAMRA fluorescence | DNA dC->dU-editing enzyme APOBEC-3G (Homo sapiens), Q9HC16;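 active = inhibition of at least 40% at 20 µM, with no more than 30% in the related APOBEC3A deaminase screen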;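 also: plate controls were DMSO wells with A3G for no effect and wells lacking A3G enzyme for full effect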
Target sequence (Q9HC16 whole entry, looked up): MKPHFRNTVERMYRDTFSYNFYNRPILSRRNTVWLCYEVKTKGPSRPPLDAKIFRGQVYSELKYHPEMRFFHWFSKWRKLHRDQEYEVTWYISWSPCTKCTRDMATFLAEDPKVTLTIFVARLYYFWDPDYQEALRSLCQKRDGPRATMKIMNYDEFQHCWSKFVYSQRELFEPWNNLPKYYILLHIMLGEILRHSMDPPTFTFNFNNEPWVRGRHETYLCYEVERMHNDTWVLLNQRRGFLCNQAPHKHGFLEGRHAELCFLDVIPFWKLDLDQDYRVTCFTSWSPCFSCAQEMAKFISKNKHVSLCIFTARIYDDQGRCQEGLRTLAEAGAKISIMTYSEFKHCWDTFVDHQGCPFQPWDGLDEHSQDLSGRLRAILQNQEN
FAS TE block – FAS thioesterase domain inhibitors, primary screen, biochemical, fluorescence intensity, uHTS. Fatty acid synthase (Homo sapiens), P49327. recombinant FAS-TE, OMFH fluorogenic substrate, fluorescence endpoint. inhibition, % at 15 µM. hit rate 0.67% among 360,000. AID 602261, 2012;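 active = compounds whose normalised, plate-corrected inhibition of enzyme fluorescence in the single-dose primary screen is 50% or more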;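 also: 0% = DMSO with enzyme and 100% = substrate without enzyme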
APOBEC3A inh – APOBEC3A ssDNA deaminase inhibitors, primary screen, selectivity assay for APOBEC3G inhibitor project, biochemical, FAM/TAMRA oligo cleavage fluorescence; DNA dC->dU-editing enzyme APOBEC-3A (Homo sapiens), P31941; recombinant A3A, FAM/TAMRA ssDNA deamination fluorescence; inhibition, % at 20 µM; hit rate 0.41% among 330,000; AID 493011, 2011;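 active = at least 40% inhibition at 20 µM here, with at most 30% in a related deaminase screen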;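 also: plate controls were A3A with DMSO for no effect and wells lacking A3A enzyme for full effect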
Target sequence (P31941 whole entry, looked up): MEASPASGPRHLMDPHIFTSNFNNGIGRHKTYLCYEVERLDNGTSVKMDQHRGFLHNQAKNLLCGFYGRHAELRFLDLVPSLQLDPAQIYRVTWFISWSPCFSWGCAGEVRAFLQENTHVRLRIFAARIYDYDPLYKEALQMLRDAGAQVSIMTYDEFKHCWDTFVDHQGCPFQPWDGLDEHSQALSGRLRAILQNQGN
GC-B act – human GC-B receptor activators, primary screen, HEK293 GC-B cells, cGMP TR-FRET, EC30 CNP. Atrial natriuretic peptide receptor 2 (Homo sapiens), P20594. 0% at EC30 CNP, 100% saturating CNP. activation, % at 10 µM. hit rate 0.11% among 370,000;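 active = activation at 10 µM reaching about 35% in either raw or pattern-adjusted values, limit read from the data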
FAS-TE conf – FAS thioesterase domain inhibitors, confirmation, biochemical, fluorescence intensity, single concentration | hit rate 45% among 2,300 | recombinant FAS-TE, OMFH fluorogenic substrate | shares compounds with FAS TE block | inhibition, % at 15 µM | AID 624325, 2012;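 active = compounds inhibiting the enzyme by at least 50% at 15 µM in any one of the replicates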;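 also: 0% = enzyme with DMSO only and 100% = wells lacking enzyme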
An asterisk follows results filed as active; . = no result given. This is a sample that favours compounds with a hit; in the whole collection about 1.4% have one here.

SMILES | NPR1 activator | APOBEC3G inh | FAS TE block | APOBEC3A inh | GC-B act | FAS-TE conf
CCN1C(=O)[C@H]2[C@@H](c3ccc(C)cc3)N3C(=O)N(c4ccccc4)C(=O)[C@@]3(Cc3ccc(Cl)cc3)[C@H]2C1=O | . | -8 | 63* | -7 | . | 32
Cc1ccccc1NC(=O)[C@@H]1CC(=O)O[C@@H]1c1ccccc1 | 1 | . | . | . | 3 | .
CCCCc1ccc(/C(C)=N/Nc2cc(N3CCOCC3)nc(C)n2)cc1 | -7 | -6 | 73* | -10 | -8 | 20
Cc1nc2cc(C(F)(F)F)ccc2n1CCNc1nc(-c2ccc([N+](=O)[O-])c(Cl)c2)cs1 | -6 | -6 | 52* | -1 | -14 | 30
O=C(CN(C(=O)c1cccc([N+](=O)[O-])c1)C1CCCCC1)Nc1ccc(Cl)c([N+](=O)[O-])c1 | -4 | -8 | 81* | -7 | -1 | 26
O=C(NCc1ccc2c(c1)OCO2)c1ccc(C2SCC(=O)N2Cc2ccco2)cc1 (stereo not drawn) | 4 | 6 | 59* | 4 | -6 | 50*
CN(Cc1ccco1)C(=O)c1cccc2c1C(=O)N(Cc1cccnc1)C2 | 0 | . | . | . | -11 | .
Cc1ccccc1-n1c(SCC(=O)N/N=C/c2c(C)nn(-c3ccccc3)c2C)nc2ccccc2c1=O | -1 | 3 | 59* | 3 | 7 | 16
O=c1c2ccccc2c(C=Nc2ccc(S(=O)(=O)N3CCCCC3)cc2)c(O)n1-c1ccc(Cl)cn1 | 0 | -9 | 61* | -2 | -2 | 15
O=C(NCCN1CCC(Cc2ccccc2)CC1)C1CCCN(S(=O)(=O)c2ccc(Cl)s2)C1 (stereo not drawn) | -13 | . | . | . | -18 | .
c1ccc(-c2ccc(C3=Nn4c(nnc4-c4ccccn4)SC3)cc2)cc1 | -6 | . | . | . | -14 | .
Cc1ccc2oc(-c3cccc(NC(=O)Cn4cnc5c(=O)n(C)c(=O)n(C)c54)c3)nc2c1 | . | 2 | . | 13 | . | .
CC(C)Cn1c(N)c(C(=O)COC(=O)c2ccc(O)cc2O)c(=O)n(C)c1=O | -1 | -2 | 0 | 3 | -8 | .
CC(=O)Nc1cccc(C(C)C2=CCCCC2)c1 (stereo not drawn) | -4 | . | . | . | 4 | .
COc1ccc(/C=C(\NC(=O)c2ccc([N+](=O)[O-])cc2)C(=O)NCCCN2CCOCC2)cc1 | -1 | -6 | 76* | -3 | -4 | 79*
COC(=O)C1CN(CCc2ccccc2)CCS(=O)(=O)N1Cc1ccc(C)cc1 (stereo not drawn) | -3 | . | . | . | -4 | .
COc1cccc(-n2c(SCC(=O)Nc3sc4c(c3C(N)=O)CCC4)nc3ccccc3c2=O)c1 | -3 | 2 | 77* | 3 | 4 | 7
CC(C)(C)N(Cc1cn(Cc2ccccc2)nn1)S(=O)(=O)c1ccc(F)cc1Br | 2 | . | . | . | 1 | .
O=C(COC(=O)c1cc([N+](=O)[O-])ccc1NCCO)c1ccc(Cl)cc1 | 14 | -6 | 46 | 0 | 4 | .
O=C1CC(c2ccccc2)CC2=C1C1(CCCC1)N=C(Nc1nc3ccccc3o1)N2 (stereo not drawn) | 0 | . | 69* | . | -4 | 10
Cc1ccc(Sc2ncccc2[N+](=O)[O-])cc1 | 2 | -7 | 30 | -9 | 4 | .
CC(C)(C)n1ncc2c(=O)n(Cc3cc(F)c(Cl)cc3Cl)cnc21 | 17 | 2 | 52* | -1 | 15 | 35
O=C(/C=C/c1cccc([N+](=O)[O-])c1)NCCSCc1ccc(Cl)cc1 | -2 | 0 | 54* | -1 | -7 | 51*
Cc1c(Br)c([N+](=O)[O-])nn1CC(=O)Nc1ccc(C(C)C)cc1 | 1 | -5 | 73* | -6 | 3 | 59*
CN(C)CCOC(=O)C1(c2ccccc2)CCCC1 | 3 | 1 | -8 | 1 | 2 | .
SMILES | NPR1 activator | APOBEC3G inh | FAS TE block | APOBEC3A inh | GC-B act | FAS-TE conf
COC(=O)[C@H]1[C@H]2C[C@@H]3c4[nH]c5cc(OC)ccc5c4CCN3C[C@H]2C[C@@H](OC(=O)/C=C/c2cc(OC)c(OC)c(OC)c2)[C@@H]1OC | 1 | -7 | 54* | 0 | 9 | 23
O=[N+]([O-])c1ccc(/C=N/Nc2nc(N3CCCCC3)nc(N3CCCCC3)n2)cc1 | -1 | -1 | 54* | 1 | 0 | 6
O=C(Nc1nc(-c2ccccc2)cs1)c1ccc2c(=O)n3c(nc2c1)CCCCC3 | 5 | -2 | 62* | -3 | 2 | 15
COc1ccccc1NC(=O)Nc1ccc(Cl)c(S(=O)(=O)Nc2ccccc2OC)c1 | -4 | -3 | 4 | -3 | 0 | .
O=C(Nc1nc(-c2ccccc2)cs1)c1ccc(N2CCOCC2)c([N+](=O)[O-])c1 | . | 1 | 36 | 2 | . | .
Cc1ccc(S(=O)(=O)Oc2ccc(/C=C3/N=C(c4ccccc4)OC3=O)cc2)cc1 | -6 | -1 | 54* | 3 | -5 | 15
CC(=O)c1c(N2CCN(C)CC2)nc(=S)n(Cc2ccccc2)c1C | -6 | -3 | -16 | -6 | 7 | .
Cc1cc(C(=O)N/N=C/c2cc([N+](=O)[O-])ccc2O)c2ccccc2n1 | 0 | -4 | 77* | -6 | -4 | 97*
Cc1nn(-c2cccc(Cl)c2)c2nc(-c3ccco3)cc(C(=O)O)c12 | 0 | 16 | -4 | 39 | -4 | .
O=C1OCCN1C(=O)[C@H]1[C@H](c2ccccc2)C(c2ccccc2)=NN1c1ccccc1 | -11 | -1 | 26 | 2 | -12 | .
CN(CCc1ccccc1)C(=O)c1cccc(NC(=O)Cc2cccc(NC(=O)C3CCCN(S(=O)(=O)c4cccc([N+](=O)[O-])c4)C3)c2)c1 (stereo not drawn) | 2 | . | 48 | . | 4 | .
CN(C)CCCNC(=O)/C(=C\C=C\c1ccccc1)NC(=O)c1ccc([N+](=O)[O-])cc1 | -6 | -4 | 86* | -1 | -8 | 89*
CCn1cc([N+](=O)[O-])c(C(=O)N2N=C(c3ccccc3)CC2c2ccc([N+](=O)[O-])cc2)n1 (stereo not drawn) | -7 | -2 | 63* | 2 | -6 | 47*
O=C(O)c1ccc(Cl)c(NC(=S)NC(=O)c2cccc(COc3ccccc3)c2)c1 | -1 | 0 | 61* | 5 | 0 | 72*

Source: PubChem (Sanford-Burnham Center for Chemical Genomics)
